Data taken from PubChem BioAssay.
The source made the active and inactive calls.

Legend:
[1] = test system: Plasmodium falciparum Sir2 (PF13_0152, Sir2A); assay: Plasmodium falciparum Sir2A binding compounds – biochemical, small-molecule microarray, 635 nm fluorescence, primary screen (AID 1098); details: fluorescence 635 nm, higher = more signal;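 also: score merges spot fluorescence intensity with its signal-to-noise ratio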
[2] = probe aDKK1 binding to arrayed compounds – biochemical, biotinylated probe, 635/667 nm fluorescence, primary screen (AID 1099); details: small-molecule microarray, higher = more signal;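 also: score merges 667nm spot fluorescence with signal to noise across triplicate slides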
[3] = probe aCHRDL2 binding to arrayed compounds – biochemical, biotinylated probe, 635/667 nm fluorescence, primary screen (AID 1100); details: small-molecule microarray, higher = more signal
[4] = change in splice reporter luminescence, either direction, cell-based, HEK293, spliceosome inhibition project, primary screen (AID 1101); details: HEK293 splicing luciferase reporter, 24 h, higher = more signal, called active from +8 up or from −8 down;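 also: HEK293 cells carrying a splicing-competent luciferase reporter gene; test concentration not given here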
[5] = biological target: Fibroblast growth factor 10 (Homo sapiens) (UniProt O15520); assay: compounds binding fibroblast growth factor 10 – biochemical, small-molecule microarray, 635 nm fluorescence, primary screen (AID 1102); details: FGF10 binding, fluorescence 635 nm, higher = more signal
Chain of Fibroblast growth factor 10 (Homo sapiens) (O15520 whole entry, looked up): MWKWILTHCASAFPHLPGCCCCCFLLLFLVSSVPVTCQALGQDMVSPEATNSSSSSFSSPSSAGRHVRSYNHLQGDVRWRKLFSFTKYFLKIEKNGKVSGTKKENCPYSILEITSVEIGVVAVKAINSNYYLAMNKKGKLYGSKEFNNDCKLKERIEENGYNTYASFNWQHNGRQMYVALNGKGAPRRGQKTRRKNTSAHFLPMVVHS

[6] = test system: glycogen synthase kinase-3 (GSK3A per assay name; protocol says GSK3B); assay: compounds binding glycogen synthase kinase-3 – biochemical, small-molecule microarray, 635 nm fluorescence, GSK3A, primary screen (AID 1103); details: fluorescence 635 nm, higher = more signal; also: the record names both GSK3A and GSK3B
[7] = biological target: Epidermal growth factor receptor (Homo sapiens) (UniProt P00533); assay: compounds binding epidermal growth factor receptor – biochemical, small-molecule microarray, 635 nm fluorescence, primary screen (AID 1104); details: EGFR binding, higher = more signal;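 also: score merges 667 nm emission intensity with spot signal to noise over triplicate slides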
Chain of Epidermal growth factor receptor (Homo sapiens) (P00533 whole entry, looked up): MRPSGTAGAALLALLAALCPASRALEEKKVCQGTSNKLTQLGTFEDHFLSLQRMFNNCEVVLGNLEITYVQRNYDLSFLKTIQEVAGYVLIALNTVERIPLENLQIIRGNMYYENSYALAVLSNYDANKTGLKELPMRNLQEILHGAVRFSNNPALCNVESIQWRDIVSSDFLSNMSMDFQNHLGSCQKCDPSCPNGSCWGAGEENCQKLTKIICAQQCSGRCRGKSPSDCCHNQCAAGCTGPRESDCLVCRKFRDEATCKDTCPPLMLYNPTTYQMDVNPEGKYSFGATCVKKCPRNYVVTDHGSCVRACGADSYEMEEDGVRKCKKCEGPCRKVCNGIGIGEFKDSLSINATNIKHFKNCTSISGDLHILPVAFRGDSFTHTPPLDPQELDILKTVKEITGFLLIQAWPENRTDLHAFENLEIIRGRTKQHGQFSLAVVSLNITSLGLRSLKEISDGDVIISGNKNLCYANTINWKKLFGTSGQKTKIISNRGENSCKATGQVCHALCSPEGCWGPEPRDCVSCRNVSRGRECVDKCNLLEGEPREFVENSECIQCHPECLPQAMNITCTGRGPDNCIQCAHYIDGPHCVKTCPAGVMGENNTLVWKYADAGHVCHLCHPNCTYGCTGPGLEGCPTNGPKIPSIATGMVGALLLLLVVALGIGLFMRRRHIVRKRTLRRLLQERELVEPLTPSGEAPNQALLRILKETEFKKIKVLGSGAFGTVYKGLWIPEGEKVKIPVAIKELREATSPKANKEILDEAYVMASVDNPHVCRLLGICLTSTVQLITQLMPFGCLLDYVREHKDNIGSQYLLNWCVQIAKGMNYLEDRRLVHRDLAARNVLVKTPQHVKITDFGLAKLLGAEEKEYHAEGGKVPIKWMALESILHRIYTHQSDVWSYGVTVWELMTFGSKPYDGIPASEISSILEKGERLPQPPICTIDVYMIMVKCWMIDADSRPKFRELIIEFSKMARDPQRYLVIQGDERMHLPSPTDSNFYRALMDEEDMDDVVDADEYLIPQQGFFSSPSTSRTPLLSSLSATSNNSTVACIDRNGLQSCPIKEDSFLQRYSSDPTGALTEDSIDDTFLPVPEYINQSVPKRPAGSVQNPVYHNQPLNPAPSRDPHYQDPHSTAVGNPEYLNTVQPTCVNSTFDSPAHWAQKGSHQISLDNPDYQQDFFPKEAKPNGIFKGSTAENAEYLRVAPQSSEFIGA

[8] = biological target: Follistatin-related protein 3 (Homo sapiens) (UniProt O95633); assay: compounds binding follistatin-related protein 3 – biochemical, small-molecule microarray, 635 nm fluorescence, primary screen (AID 1105); details: FSTL3 binding, higher = more signal;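 also: score merges emission near 667 nm and signal to noise per printed spot across three slides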
Chain of Follistatin-related protein 3 (Homo sapiens) (O95633 whole entry, looked up): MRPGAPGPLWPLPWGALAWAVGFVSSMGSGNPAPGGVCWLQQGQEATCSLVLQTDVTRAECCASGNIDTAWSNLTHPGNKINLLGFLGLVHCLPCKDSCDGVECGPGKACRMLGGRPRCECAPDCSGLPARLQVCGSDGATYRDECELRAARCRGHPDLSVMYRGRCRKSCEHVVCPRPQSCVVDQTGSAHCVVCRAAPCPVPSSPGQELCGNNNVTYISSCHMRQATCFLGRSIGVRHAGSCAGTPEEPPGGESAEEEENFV

[9] = biological target: Dickkopf-related protein 1 (Homo sapiens) (UniProt O94907); assay: small molecules binding DKK1 protein – biochemical, small-molecule microarray, 635 nm fluorescence scan, primary screen (AID 1106); details: higher = more signal;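 also: score merges emission near 667 nm with signal to noise over three replicate slides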
Chain of Dickkopf-related protein 1 (Homo sapiens) (O94907 whole entry, looked up): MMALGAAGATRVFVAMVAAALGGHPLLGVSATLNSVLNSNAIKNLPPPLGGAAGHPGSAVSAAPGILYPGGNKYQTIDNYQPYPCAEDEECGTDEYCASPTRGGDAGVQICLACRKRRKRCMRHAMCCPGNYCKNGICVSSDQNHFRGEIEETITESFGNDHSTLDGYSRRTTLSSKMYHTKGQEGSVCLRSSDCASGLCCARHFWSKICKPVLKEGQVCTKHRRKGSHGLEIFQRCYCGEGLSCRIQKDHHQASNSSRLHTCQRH

[10] = test system: Inhibin beta A chain (activin A); assay: small molecules binding activin A – biochemical, small-molecule microarray, 635 nm fluorescence scan, primary screen (AID 1107); details: INHBA, higher = more signal;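 also: mouse activin A protein probed at 4.33 µg/mL on printed slides; score merges bound-protein fluorescence near 667 nm with spot signal-to-noise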
[11] = test system: Human papillomavirus type 1a protein E7 (residues 44-93); assay: small molecules binding HPV E7 44-93 – biochemical, small-molecule microarray, residues 44-93, 635 nm fluorescence, primary screen (AID 1108); details: fluorescence 635 nm, higher = more signal;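 also: E7 fragment applied at 1 µg/mL in TBST for 1 h at 4 C; score combines spot fluorescence with its signal to noise ratio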
[12] = hepatitis C replication reporter changes, two-sided – Huh7 cells, luciferase reporter, HCV replication inhibitor project, primary screen (AID 1109); details: Huh7 HCV replicon luciferase reporter, 48 h; higher = more signal;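 also: huh7 hepatoma cells harbouring a luciferase neomycin HCV replicon reporter; luciferase luminescence as measure of HCV replicon replication; test concentration not given here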
[13] = biological target: Left-right determination factor 2 (Homo sapiens) (UniProt O00292); assay: small molecules binding LEFTY2 protein – biochemical, small-molecule microarray, 635 nm fluorescence scan, primary screen (AID 1110); details: higher = more signal
Chain of Left-right determination factor 2 (Homo sapiens) (O00292 whole entry, looked up): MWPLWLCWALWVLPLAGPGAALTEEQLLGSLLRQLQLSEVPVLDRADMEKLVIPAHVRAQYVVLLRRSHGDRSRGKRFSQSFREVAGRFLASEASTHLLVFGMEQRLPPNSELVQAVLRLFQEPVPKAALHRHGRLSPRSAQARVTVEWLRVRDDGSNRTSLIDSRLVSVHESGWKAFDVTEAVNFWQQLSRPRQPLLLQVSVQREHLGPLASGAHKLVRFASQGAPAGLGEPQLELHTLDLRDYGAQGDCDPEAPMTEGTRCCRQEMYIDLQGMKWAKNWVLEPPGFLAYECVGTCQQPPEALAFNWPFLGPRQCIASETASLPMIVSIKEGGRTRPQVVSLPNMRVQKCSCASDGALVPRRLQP

[14] = biological target: Calmodulin-1 (Homo sapiens) (UniProt P0DP23); assay: small molecules binding calmodulin-1 with EGTA – biochemical, small-molecule microarray, Cy5-labelled CALM1, profiling panel (AID 1111); details: Cy5-CALM1 binding fluorescence, higher = more signal;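 also: labelled calmodulin applied in Tris saline Tween buffer holding calcium plus EGTA and DTT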
[15] = biological target: Calmodulin-1 (Homo sapiens) (UniProt P0DP23); assay: small molecules binding Ca-loaded calmodulin-1 – biochemical, small-molecule microarray, Cy5-labelled CALM1, plus calcium, artefact control for SMM control-protein annotation, profiling panel (AID 1112); details: Cy5-CALM1 binding fluorescence, higher = more signal;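 also: score merges spot fluorescence with signal to noise from triplicate slides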
[16] = probe aWnt5a binding to arrayed compounds – biochemical, biotinylated probe, 635/667 nm fluorescence, primary screen (AID 1113); details: small-molecule microarray, higher = more signal;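 also: score merges 667 nm fluorescence intensity with signal-to-noise per printed feature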
[17] = probe aShh binding to arrayed compounds – biochemical, biotinylated probe, 635/667 nm fluorescence, primary screen (AID 1114); details: small-molecule microarray, higher = more signal;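 also: probe is biotin-labelled aShh protein from a stem cell growth factor screen; measures binding of labelled protein to compounds printed on the slide; score merges feature fluorescence at 667 nm with signal-to-noise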
[18] = probe aNog binding to arrayed compounds – biochemical, biotinylated probe, 635/667 nm fluorescence, primary screen (AID 1115); details: small-molecule microarray, higher = more signal;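 also: probe is biotinylated aNog protein used at 0.15 µg/mL for 1 h at 4 C; z-score combines 667 nm fluorescence of each spot with its signal to noise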
[19] = biological target: Torsin-1A-interacting protein 1 (Homo sapiens) (UniProt Q5JTV8); assay: compound microarray binding of lysate hLAP1 – cell lysate, small-molecule microarray, COS7 lysate, 635/667 nm fluorescence, primary screen (AID 1116); details: 635 nm fluorescence, higher = more signal
Chain of Torsin-1A-interacting protein 1 (Homo sapiens) (Q5JTV8 whole entry, looked up): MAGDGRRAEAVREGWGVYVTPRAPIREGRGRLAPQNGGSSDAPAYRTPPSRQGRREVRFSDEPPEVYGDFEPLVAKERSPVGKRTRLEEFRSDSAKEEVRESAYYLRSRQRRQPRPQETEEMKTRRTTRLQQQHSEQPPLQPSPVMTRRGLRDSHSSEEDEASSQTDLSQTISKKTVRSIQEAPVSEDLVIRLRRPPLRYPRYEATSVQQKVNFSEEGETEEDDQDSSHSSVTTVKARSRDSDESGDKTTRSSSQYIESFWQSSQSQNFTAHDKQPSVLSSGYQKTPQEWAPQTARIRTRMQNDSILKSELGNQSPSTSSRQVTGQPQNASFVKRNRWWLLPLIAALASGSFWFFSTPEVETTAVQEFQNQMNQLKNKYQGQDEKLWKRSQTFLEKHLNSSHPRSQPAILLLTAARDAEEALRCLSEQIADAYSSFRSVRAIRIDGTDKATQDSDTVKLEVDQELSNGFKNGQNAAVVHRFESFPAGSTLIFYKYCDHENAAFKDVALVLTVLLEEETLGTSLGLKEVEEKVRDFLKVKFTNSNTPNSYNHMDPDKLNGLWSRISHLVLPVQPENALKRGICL

[20] = biological target: Alpha-bungarotoxin (Bungarus multicinctus) (UniProt P60615); assay: compounds binding labelled alpha-BTX control protein – biochemical, small-molecule microarray, Alexa647 label, 635/667 nm fluorescence, artefact control for SMM control protein annotation, profiling panel (AID 1117); details: alpha-BTX-A647 binding fluorescence, higher = more signal
Chain of Alpha-bungarotoxin (Bungarus multicinctus) (P60615 whole entry, looked up): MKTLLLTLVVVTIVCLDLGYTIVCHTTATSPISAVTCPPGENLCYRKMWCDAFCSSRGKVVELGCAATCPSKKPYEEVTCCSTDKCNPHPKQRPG

Row | SMILES | composite z-score [1] | composite z-score [2] | composite z-score [3] | z-score [4] | composite z-score [5] | composite z-score [6] | composite z-score [7] | composite z-score [8] | composite z-score [9] | composite z-score [10] | composite z-score [11] | z-score [12] | composite z-score [13] | composite z-score [14] | composite z-score [15] | composite z-score [16] | composite z-score [17] | composite z-score [18] | composite z-score [19] | composite z-score [20]
1 | CCCC[C@@H]1C[C@H]1[C@@H](NC(=O)c1ccccc1)c1ccc(C(=O)OC)cc1 | 0.798 | 0.393 | 1.18 | -2.47 (inactive) | -0.358 | -0.534 | -1.38 | -0.668 | -1.57 | 1.19 | -0.541 | -1.15 | -1.9 | 0.155 | 0.685 | -0.0236 | -0.0849 | -1.02 | -0.679 | -0.0885
2 | CCCCCN1CC=CC23O[C@@H]4/C=C\CCC(C)OC(=O)C4[C@H]2C(=O)N(C(C)CO)[C@@H]3C1=O (stereo not given in full) | -0.472 | -0.225 | -0.327 | 0.304 (inactive) | 0.171 | 0.0131 | -0.601 | -0.0103 | -0.23 | 0.908 | 0.67 | -0.862 | -0.441 | -0.213 | -1.04 | -0.175 | -0.282 | -0.17 | -0.537 | -0.453
3 | O=C1O[C@H](c2ccccc2)[C@H](c2ccccc2)N2[C@H]1[C@@H](C(=O)N1CCCCCCC1)[C@]1(C(=O)Nc3ccc(C#CCCO)cc31)[C@H]2c1ccccc1OCCO | 2.26 | 3.11 | 1.53 | -0.207 (inactive) | 1.76 | 1.5 | 2 | 1.79 | 2.76 | 1.84 | 1.62 | -1.53 | 1.91 | 3.03 | 1.73 | 1.69 | 3.01 | 2.38 | 5.84 | 4.84
4 | CC[C@@H]1C=C(C(=O)O)[C@H](c2ccc(Br)cc2)N1S(=O)(=O)c1ccc(C)cc1 | 0.118 | 0.495 | 0.882 | 1.28 (inactive) | 0.102 | 0.268 | 0.444 | 0.563 | -0.235 | 1.11 | 0.618 | -0.832 | -0.124 | 1.17 | 0.244 | -0.154 | -0.0769 | 0.581 | 0.532 | 0.535
5 | CC(=O)n1cc(C(O)C2C=CC3C(=O)N(c4ccccc4)C(=O)C3N2Nc2ccc([N+](=O)[O-])cc2)c2ccccc21 (stereo not given) | 0.894 | 0.929 | 1.38 | 0.138 (inactive) | -0.0673 | 1.28 | -0.142 | 0.38 | -0.113 | 0.783 | 0.275 | -0.0176 | -0.712 | 1.73 | 0.571 | -0.0459 | -0.0243 | 0.576 | 1.87 | 1.7
6 | CN(C)C(=O)[C@@]1(CCS(=O)(=O)c2ccccc2)COC(c2ccc(OCCCO)cc2)=N1 | 0.656 | 0.476 | 0.977 | -0.824 (inactive) | 0.314 | 0.476 | 0.0041 | -0.448 | -0.471 | 1.04 | 1.31 | -2.25 | 0.149 | 0.614 | -0.429 | -0.154 | 0.414 | -0.288 | 2.75 | 0.301
7 | CC(C)C(O)C1C=CC2C(=O)N(c3ccccc3)C(=O)C2N1Nc1ccc([N+](=O)[O-])cc1 (stereo not given) | 0.0242 | 0.814 | 0.761 | 0.735 (inactive) | 0.635 | 0.368 | -0.0978 | 0.29 | -0.467 | 0.85 | 1.2 | 0.285 | -0.217 | 0.594 | 0.308 | 0.261 | 0.0358 | 0.202 | 1.34 | 0.801
8 | NC(=O)NCC#Cc1ccc2c(c1)[C@]1(C(=O)N2)[C@H](C(=O)Nc2nc3ccccc3s2)[C@H]2C(=O)O[C@H](c3ccccc3)[C@H](c3ccccc3)N2[C@@H]1c1ccccc1OCCO | 1.23 | 1.83 | -0.202 | -0.137 (inactive) | 1.27 | 0.261 | 0.997 | 1.02 | 1.44 | 1.08 | 1.4 | -1.33 | 0.235 | 1.23 | 0.579 | 0.312 | -0.0773 | 2.12 | -0.638 | 2.74
